The text below walks through data of PubChem BioAssay (Tox21).

Results filed as inconclusive are left out. Calls of active or inactive are those of the source. Calls come from the whole dose curve; as a rule, active = well fitted activation curve with a large enough effect in the signal ratio in the repeat runs (not every such curve was filed as active); inconclusive = weak or mixed curves; inactive = flat fitted curve, though single readings scatter; the % refers to the signal ratio.
% is set by controls: 0 for no effect and ±100 for the full control effect.

The nature of this experiment: qHTS assay to identify small molecule agonists of the hypoxia (HIF-1) signaling pathway (AID 1224846). Particulars: HRE-bla ME-180 cells, beta-lactamase ratio, 17 h; series mostly up to 76.8 µM; activation: at the top concentration. An excerpt: U.S. Tox21 Program National Center for Advancing Translational Sciences [NCATS] NIH Chemical Genomics Center [NCGC] U.S. Environmental Protection Agency [EPA] National Institutes of Environmental Health Sciences [NIEHS] National Toxicology Program [NTP] U.S. Food and Drug Administration [FDA] Tox21 Assay Overview: Hypoxia-inducible factor-1 (HIF-1) is the major hypoxia-regulated transcription factor that controls cellular responses to low oxygen concentration. HIF-1 is composed of two subunits: hypoxia responsive HIF-1-alpha and constitutively expressed HIF-1-beta, which is also known as aryl hydrocarbon receptor nuclear translocator. During hypoxic conditions, HIF-1-alpha heterodimerizes with HIF-1-beta and translocates into the nucleus where the HIF-1 complex binds to the hypoxia-response element (HRE) and activates expression of target genes such as VEGF (vascular endothelial growth factor). The HIF-1 pathway is essential to normal growth and development, and is involved in the pathophysiology of cancer, inflammation, and ischemia. Using a beta-lactamase reporter-gene under control of the hypoxia response element, a cell-based assay [CellSensor(TM) HRE-bla ME-180 from Life Technologies, Carlsbad, CA] was used to measure hypoxia-induced signaling. Tox21 10K library compounds were measured for their ability to induce the reporter gene activity.
Tox21 Assay Protocol Summary: HRE-bla ME-180 cells were dispensed at 2,000 cells per well in 6 uL of assay medium containing 0.5% dialyzed FBS into black wall/clear-bottom 1536-well plates using a Multidrop Combi (Thermo Scientific, Waltham, MA) dispenser. After the assay plates were incubated at 37C and 5% CO2 for 5 hrs, 23 nL of compounds dissolved in DMSO, positive controls or DMSO only was transferred to each well of the assay plate using a Pintool station (Kalypsys, San Diego, CA). The assay plates were incubated at 37C and 5% CO2 for 17 hrs. One uL of LiveBLAzerTM B/G FRET substrate (CCF4-AM) (Life Technologies) was added to each well using a Flying Reagent Dispenser (Aurora Discovery, San Diego, CA).
On the technique in general: In qHTS, concentration-response curves come from the screen itself.
On to `O=C(Cl)/C=C/C(=O)Cl`, for which the “activation” value was 0.231% (inactive).

On to `CNC(=O)NC(O)C(Cl)(Cl)Cl` (stereo not given), for which the “activation” value was -0.406% [at 35.5 µM] (inactive).

Take `Cn1c(N)nc2c3cccnc3ccc21`: the “activation” value was 0.118% (inactive). Still for that read-out and setting: the figure for `C/C=C/CC#N` is 0.0807% (inactive). On the same count and under the same terms, for `Cc1ccc2cc(C)ccc2c1` the value was -0.381% (inactive). With `N#CN=C1SCCN1Cc1ccc(Cl)nc1`, the “activation” value is 1.29% (inactive). Turning to `CCNc1nc(NCC)nc(SC)n1`, the “activation” value is 0.588% (inactive). With `O=C(NC(O)C(Cl)(Cl)Cl)NC(O)C(Cl)(Cl)Cl` (stereo not given), the “activation” value was -0.356% [at 35.5 µM] (inactive). Regarding `ClCCCCCCCl`, the “activation” value is -0.593% (inactive). `OCC(Cl)CCl` (stereo not given): the “activation” value is -0.0567% (inactive). Same read-out and setting: the figure for `O=c1[nH]c2ccccc2o1` is -0.951% (inactive); for `CN(C)CCN(C)C` it is -1.87% (inactive); for `O=[N+]([O-])CCO` it is 0.156% (inactive). In the case of `COC(=O)c1ccc(CBr)cc1`, the “activation” value was 0.0103% (inactive).

`CCOC(=O)NC(C)(C)Cc1ccc(Cl)cc1`: the “activation” value is -0.376% [at 35.5 µM] (inactive). Turning to `CC(C)(N)Cc1ccccc1Cl`, the “activation” value was 0.113% [at 35.5 µM] (inactive). As to `Cl/C=C/CCl`, the “activation” value is 0.182% (inactive). On the same count and under the same terms, the figure for `COc1cc(CC(C)N)cc(OC)c1OC` (stereo not given) is 0.302% (inactive); for `NC1(c2ccccc2)CCCCC1` it is -0.573% (inactive).

As for `C[C@H](CN1CCOCC1)C(C(=O)N1CCCC1)(c1ccccc1)c1ccccc1`, the “activation” value is 3.09% (inactive). With `CCCCS(=O)(=O)Cl`, the “activation” value was 0.0566% (inactive). Regarding `ClCCCCl`, the “activation” value was -1.15% (inactive). Same read-out and setting: for `ClCOCCl` the value was -0.0807% (inactive). For the molecule `O=C(O)C(F)(F)C(F)(F)C(F)(F)C(F)(F)C(F)(F)C(F)(F)F`, the “activation” value was -1.74% (inactive). For `COP(=O)(O)OC`, the “activation” value was -0.991% (inactive).

For the molecule `CCCCCCC(=O)CCCCCC/C=C/C[C@@H](O)[C@H](O)[C@@](N)(CO)C(=O)O`, the activation is -0.0517% [at 15.8 µM] (inactive).

As for `CC(C)NCC(O)c1ccc([N+](=O)[O-])cc1` (stereo not given), the “activation” value was 0.585% [at 35.5 µM] (inactive). On the same count and under the same terms, for `N#CC(Br)(Br)C(N)=O` the value was 0.602% (inactive). In the case of `NNCc1ccccc1`, the “activation” value is -0.0336% (inactive). For the molecule `CC[C@H](O)C(C[C@H](C)N(C)C)(c1ccccc1)c1ccccc1`, the “activation” value was 2.25% (inactive). Regarding `CCOP(=O)(CN(CCO)CCO)OCC`, the “activation” value is -0.159% (inactive). For the molecule `CCC(C)(C#N)N=NC(C)(C#N)CC` (stereo not given), the “activation” value was -0.69% (inactive). As for `C=C1C[C@@H]2[C@H](CC[C@]3(C)C(=O)CC[C@@H]23)[C@@]2(C)C=CC(=O)C=C12`, the “activation” value was 1.25% [at 35.5 µM] (inactive). The same measure, in the same setting: for `CCC(CC)(CNC(=O)CCCO)c1cccc(OC)c1` the value was -1.23% [at 35.5 µM] (inactive). In the case of `C[C@@H](N)[C@@H](O)c1ccccc1`, the “activation” value was -0.502% [at 35.5 µM] (inactive). Turning to `C[C@H]1CCCC(=O)CCC/C=C/c2cc(O)cc(O)c2C(=O)O1`, the “activation” value was 3.4% [at 35.5 µM] (inactive).

On to `O=P(O)(O)CN(CP(=O)(O)O)CP(=O)(O)O`, for which the result was inactive. Regarding `CCC(=O)c1ccc(Cl)cc1`, the “activation” value was -0.773% (inactive). Still for that read-out and setting: for `Cc1cc(OC(=O)N(C)C)nn1C(=O)N(C)C` the value was 0.804% (inactive).

Take `CN1COCN(Cc2cnc(Cl)s2)/C1=N\[N+](=O)[O-]`: the “activation” value was -0.993% (inactive).
